Hits are enriched below; roughly 1.6% of the tested compounds scored in any of these assays.
ATG4B inh: ATG4B (human) cysteine protease inhibition | ATG4B cleavage of LC3-PLA2, NBD-HPC fluorescence, 1 h | 340,000 compounds, 0.51% hits | AID 504462 | Q9Y4P1 | inhibition, % at 8.33 µM; in the data active means inhibition above about 40%
CendR NRP1 mod: modulators of CendR peptide binding to human neuropilin-1 | O14786 | FAM-RPARPAR peptide binding to NRP-1, fluorescence polarization | inhibition, % at 25 µM | 360,000 compounds, 0.85% hits | AID 602438;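 active means inhibition or corrected inhibition above about 18%, plus a signal ratio from 0.5 to 1.5, limit read from the data, passing the limit was not always enough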
PKA-R1A activ: activates the PKA-R1A holoenzyme complex | P00514+P68181 | PKA-R1A dissociation, Cy5-IP20 fluorescence polarization; scaled: DMSO 0%, 113 µM cGMP 100% | activation, % at 11.4 µM | 340,000 compounds, 0.083% hits;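 active means percent activation above the mean of all tested compounds plus 3 SD, cut at about 19% in these data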;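 further: higher means more PKAc released from R1A so a rise in polarization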
VLA-4 inh: inhibition in a human VLA-4 binding assay | P13612 | VLA-4 expressing cells, ligand binding flow cytometry | inhibition, % (about 7 µM as worked out from the volumes in the protocol) | 330,000 compounds, 0.2% hits | AID 2557
PKA-R2B activ: activators of human PKA-R2B complex; PKA-R2B holoenzyme dissociation, Cy5-IP20 fluorescence polarization; R2B truncated from residue 108, S112A mutant; 0% DMSO only, 100% 113 µM cGMP; P22694+P31323; 340,000 compounds, 0.079% hits; activation, % at 11.4 µM;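 active means activation above a cutoff set at the mean over all compounds plus 3 SD, cut at about 18% in these data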;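 further: higher means more holoenzyme dissociation and a rise in polarization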
ATG4B conf: confirmation of human ATG4B inhibitors | shares compounds with ATG4B inh | ATG4B protease fluorescent substrate cleavage assay | inhibition, % at 8.33 µM | 320 compounds, 92% hits | AID 504757; in the data active means inhibition above about 39%
PLA2 ctr: inhibits human PLA2, flagging false ATG4B inhibitors. shares compounds with ATG4B inh. purified PLA2, NBD-C6-HPC fluorescence, 45 min. inhibition, % at 8.33 µM. 1,600 compounds, 66% hits. AID 588402
Target sequence (P04054 whole entry, looked up): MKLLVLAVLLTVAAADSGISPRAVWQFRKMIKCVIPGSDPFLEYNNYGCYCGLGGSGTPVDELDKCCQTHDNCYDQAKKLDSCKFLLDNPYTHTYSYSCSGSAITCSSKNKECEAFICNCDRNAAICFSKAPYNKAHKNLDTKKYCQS
An asterisk follows results filed as active. Unless noted, no stated cut-off is given here; in the data, active means inhibition above about 50%; inactive means the rest.

What do the screens show for `O=C(CNCCC1=CCCCC1)Nc1ccccc1N1CCCCC1`?
ATG4B inh: 49.1*; CendR NRP1 mod: 0.5; PKA-R1A activ: -5.3; VLA-4 inh: 4.6; PKA-R2B activ: -2.4; PLA2 ctr: 52.5*

How did Cc1ccc(OCc2cc(C(=O)N3CCc4sccc4C3)no2)cc1C do in these assays?
ATG4B inh: 56.6*; CendR NRP1 mod: -5.6; PKA-R1A activ: -1.9; VLA-4 inh: 0.5; PKA-R2B activ: 2.7; PLA2 ctr: 78.9*

What do the screens show for `CN(Cc1ccccc1)C(=O)c1ccc(NC(=O)Cc2ccc(NC(=O)C3CCCN(S(=O)(=O)c4cccc([N+](=O)[O-])c4)C3)cc2)cc1` (stereo not drawn)?
ATG4B inh: -9.2; CendR NRP1 mod: 8.1; PKA-R1A activ: 9.8; PKA-R2B activ: 2.1

Results for Fc1ccc(CNC(=S)NCc2ccccc2)cc1 ?
ATG4B inh: 42.6*; CendR NRP1 mod: 17.3; PKA-R1A activ: -9.0; VLA-4 inh: -15.0; PKA-R2B activ: -2.4; ATG4B conf: 71.5*; PLA2 ctr: 22.4

Results for O=C(NN1C(=O)/C(=C/C=C/c2ccco2)SC1=S)c1ccncc1 ?
ATG4B inh: 53.6*; CendR NRP1 mod: -151.5; VLA-4 inh: 2.0; ATG4B conf: 64.6*; PLA2 ctr: -2.8

What do the screens show for `O=C1NN(c2ccc(F)c(Cl)c2)C(=O)/C1=C\c1cccc(OC(=O)c2cccs2)c1`?
ATG4B inh: 60.2*; CendR NRP1 mod: -114.1; PKA-R1A activ: -5.2; VLA-4 inh: 6.3; PKA-R2B activ: -5.5; PLA2 ctr: 57.4*

What do the screens show for `CN(CC(=O)Nc1ccc(N2CCOCC2)cc1)C(=O)c1ccc(CS(C)(=O)=O)cc1`?
ATG4B inh: 5.1; CendR NRP1 mod: 6.8; PKA-R1A activ: -3.3; VLA-4 inh: 17.8; PKA-R2B activ: -9.6

Results for O=C(c1ccc(F)cc1)N1CCN(c2ncccn2)CC1 ?
ATG4B inh: -10.0; CendR NRP1 mod: 9.6; PKA-R1A activ: 6.3; VLA-4 inh: -2.7; PKA-R2B activ: 0.5

What do the screens show for `CC(=O)N1CCN(C(c2ccccc2)c2nnnn2C(C)(C)C)CC1` (stereo not drawn)?
CendR NRP1 mod: 3.2

How did COC(=O)c1c(C)[nH]c(C(=O)OC(C)C(=O)NC2CCCCC2C)c1C (stereo not drawn) do in these assays?
CendR NRP1 mod: -6.4; PKA-R1A activ: -6.9; PKA-R2B activ: -1.5

What do the screens show for `CC(C#N)Sc1nc2ccccc2c(=O)n1-c1ccccc1` (stereo not drawn)?
ATG4B inh: 47.4*; CendR NRP1 mod: -2.0; PKA-R1A activ: -4.0; VLA-4 inh: -5.1; PKA-R2B activ: -21.2; PLA2 ctr: 56.3*

How did Cc1ccc(-n2nnnc2SCC(=O)NCC2CCCO2)cc1C (stereo not drawn) do in these assays?
ATG4B inh: -5.5; CendR NRP1 mod: 2.1; PKA-R1A activ: 2.0; PKA-R2B activ: -4.4

How did CCC(Oc1ccccc1)C(=O)Nc1nnc(S(=O)(=O)N2CCCC2)s1 (stereo not drawn) do in these assays?
ATG4B inh: 1.3; CendR NRP1 mod: 0.8; PKA-R1A activ: -0.4; VLA-4 inh: 17.0; PKA-R2B activ: -1.7

What do the screens show for `O=c1c2ccccc2nc(/C=C/c2c[nH]c3ccccc23)n1-c1ccc([N+](=O)[O-])cc1`?
ATG4B inh: 57.0*; CendR NRP1 mod: -5.4; PKA-R1A activ: 9.0; VLA-4 inh: 2.9; PKA-R2B activ: 17.6; PLA2 ctr: 25.6

How did Cc1nc(NC(=O)c2ccccc2)sc1C1(C)CC(c2ccccc2F)=NO1 (stereo not drawn) do in these assays?
ATG4B inh: 44.5*; CendR NRP1 mod: 4.2; PKA-R1A activ: 2.4; VLA-4 inh: -8.7; PKA-R2B activ: -6.2; PLA2 ctr: 63.5*

How did Cc1cc(-c2nnc(SCC(=O)Nc3ccc(C)c(C)c3)n2N)n[nH]1 do in these assays?
ATG4B inh: -4.0; CendR NRP1 mod: 1.3; PKA-R1A activ: -10.6; VLA-4 inh: -6.8; PKA-R2B activ: 3.2

Assay outcomes from PubChem BioAssay.
